Data on five molecules can be found in PubChem BioAssay AID1700 (The Scripps Research Institute Molecular Screening Center, 2009).

The structures appear in SMILES notation. The whole screen tested about 290,000 compounds, of which about 670 (0.23%) were called active. This is one part of a sample in which actives are shown more often than they occur.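 The calls were made as follows: active = inhibition above a per-plate limit of that plate's mean compound inhibition plus 3 SD (cut at about 60% in these data); inactive = the rest.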

A short description of this test: KLF5 expression inhibitors, primary screen, DLD-1 cells, luminescence (AID 1700).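 Also: 0% = DMSO wells and 100% = LY294002 at 200 µM; higher means less KLF5 promoter-driven luciferase light.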 The following applies: DLD-1 KLF5 promoter-luciferase reporter, at 5 µM, stronger effect = higher value. A general note: In a reporter assay the amount or activity of a reporter protein is the signal.
What is called inhibition is the change of the read-out against control, counted positive when it falls. Take `CCCCCCCCCCCCn1ccc(=N)cc1`: the inhibition was 75.9% (active).

In the case of `COc1cc2nc(N3CCN(C(=O)[C@@H]4CCCO4)CC3)nc(N)c2cc1OC`, the inhibition is -16.5% (inactive).

Regarding `COc1ccc(N2C(=O)/C(=C/c3ccco3)C(=O)NC2=S)cc1`, the inhibition is -5.05% (inactive).

Turning to `CCN(CC)c1ccc([N+](=O)[O-])c2cccnc12`, the inhibition is -21% (inactive).

In the case of `O=C1NC(=O)C(CCc2ccccn2)(Cc2cccc(Cl)c2Cl)C(=O)N1c1ccc(Br)cc1` (stereo not given), the inhibition is -5.72% (inactive).
